KLK7 zymogen act: proKLK7 (human) activation, primary screen. purified proKLK7, EDANS-DABCYL substrate fluorescence; 100% is mature enzyme control, 0% vehicle. activation, % at 7 µM. 370,000 tested, 0.9% active. AID 652039;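 active = activation above the mean of all tested compounds plus 3 SD, computed per campaign excluding outliers beyond control limits, cut at about 13% in these data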
Target sequence (P49862 whole entry, looked up): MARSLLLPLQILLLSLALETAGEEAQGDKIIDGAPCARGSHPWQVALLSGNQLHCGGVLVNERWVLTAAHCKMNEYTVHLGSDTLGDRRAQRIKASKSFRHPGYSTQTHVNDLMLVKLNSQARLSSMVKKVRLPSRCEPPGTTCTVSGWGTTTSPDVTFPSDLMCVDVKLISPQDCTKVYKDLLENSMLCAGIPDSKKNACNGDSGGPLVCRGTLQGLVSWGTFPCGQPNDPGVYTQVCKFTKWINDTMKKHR
ADAM10 inh: inhibitors of human ADAM10 | O14672 | AID 720582 | 370,000 tested, 0.62% active | recombinant ADAM10, EDANS/DABCYL FRET peptide cleavage, 3 h | inhibition, % at 7 µM;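 active = inhibition above a per-campaign cutoff equal to the mean of compounds falling between control-based bounds plus 3 SD, cut at about 20% in these data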;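 also: 0% = DMSO wells while the 100% control is not disclosed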
ADAM17 inh: ADAM17 inhibition, QFRET primary screen; P78536; recombinant ADAM17, EDANS/DABCYL FRET peptide cleavage; inhibition, % at 6.95 µM; 370,000 tested, 0.83% active; AID 720648;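 active = inhibition above the mean of compounds lying between control limits plus 3 SD, set per campaign, cut at about 8.5% in these data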;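 also: 0% = DMSO-only wells as the low control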
PLCb3 inh: PLC-beta3 (human) inhibition, primary screen | inhibition, % at 12.2 µM | Q01970 | 370,000 tested, 0.18% active | AID 720704 | Purified PLC-beta3, fluorogenic substrate, fluorescence; in the data active = inhibition above about 11%;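 also: 0% = median of compound wells on plate and 100% = full blocker control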
PLCg1 inh: blocks human PLC-gamma1 enzyme activity. P19174. AID 720700. purified PLC-gamma1, fluorogenic substrate, fluorescence. 370,000 tested, 0.84% active. inhibition, % at 12.2 µM; in the data active = inhibition above about 9.5%
sPLA2-III inh: Inhibits HGIII-sPLA2 liposome hydrolysis, primary screen; inhibition, % at 12.2 µM; Q9NZ20; QFRET BODIPY PC-A2 liposome hydrolysis, fluorescence; AID 743126; 370,000 tested, 0.56% active;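 active = inhibition above mean plus 3 SD of compounds lying within the high and low control bounds, cut at about 19% in these data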;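 also: 0% = median of test compound wells and 100% = no enzyme DMSO wells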
ADAM10 confirm: confirmation of inhibitors of human ADAM10; ADAM10 QFRET peptide cleavage, EDANS fluorescence; inhibition, % at 6.95 µM; 2,100 tested, 1% active; shares compounds with ADAM10 inh;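 active = inhibition above about 20% chosen separately for each screening run, limit read from the data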;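 also: 0% = DMSO wells and 100% = marimastat wells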
ADAM17 counter: counter-screen for ADAM10 exosite inhibitors: inhibitors of human ADAM17; shares compounds with ADAM10 inh; ADAM17 QFRET peptide cleavage, EDANS fluorescence; inhibition, % at 6.95 µM; 2,100 tested, 0.5% active;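 active = mean triplicate inhibition above the solvent-only control wells' mean plus 3 SD, cut at about 12% in these data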;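 also: 0% = DMSO wells and 100% = marimastat wells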
ADAM10 ctr: ADAM10 inhibition, counter-screen for ADAM17 exosite hits | shares compounds with ADAM17 inh | recombinant ADAM10, EDANS/DABCYL FRET peptide cleavage, 3 h | inhibition, % at 6.95 µM | 2,900 tested, 47% active | AID 743256;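 active = mean inhibition over the triplicate runs exceeds the activity threshold set in the earlier primary screen, cut at about 20% in these data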;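 also: 0% = DMSO wells and 100% = marimastat wells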
ADAM17 confirm: human ADAM17 inhibition, confirmation; AID 743257; recombinant ADAM17, EDANS/DABCYL QFRET peptide cleavage; 2,900 tested, 65% active; inhibition, % at 6.95 µM; shares compounds with ADAM17 inh;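 active = mean inhibition across replicates above the hit cutoff set in the primary screen, cut at about 8.5% in these data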;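 also: 0% = DMSO wells and 100% = marimastat wells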
Numbers without * were called inactive; i = inactive; / = no result shown. Sampled rows, rich in hits. Any-hit rate of the full collection: about 3.4%.

SMILES	KLK7 zymogen act	ADAM10 inh	ADAM17 inh	PLCb3 inh	PLCg1 inh	sPLA2-III inh	ADAM10 confirm	ADAM17 counter	ADAM10 ctr	ADAM17 confirm
CC(C)(C)c1ccc2c(c1)OC(C(=O)N/N=C\c1ccccn1)CO2 (stereo unspecified)	0	21*	12*	5	4	4	-1	0	-2	2
Cc1cccc2c1N(CCOc1ccc(C(C)(C)C)cc1)C(=O)C2=O	0	8	3	3	3	8	/	/	/	/
Cc1noc(C)c1NC(=O)Nc1ccc2c(c1)C(=O)N([C@@H](C)CO)C[C@@H](C)[C@H](CN(C)C(=O)Nc1cccc3ccccc13)OCCCC[C@H](C)O2	-1	-40	-5	-11	-7	-7	/	/	/	/
C=CCNC(=O)COc1ccccc1C#N	0	-2	-3	-3	-3	7	/	/	/	/
O=C(Nc1cc(Cl)cc(Cl)c1)c1cccc(OC(F)F)c1	0	27*	12*	-1	0	-23	7	2	23*	13*
CCN(CC)CCn1nc(C)nc1-c1ccccc1O	-1	-7	2	-1	-4	11	/	/	/	/
COc1ccc(C2c3[nH]c4ccccc4c3C[C@H]3C(=O)N(C4CCN(Cc5ccccc5)CC4)CC(=O)N23)c(OC)c1 (stereo partly specified)	0	16	5	-2	2	-18	/	/	/	/
OC(c1ccccc1)c1nc(-c2csc3ccccc23)cs1 (stereo unspecified)	0	33*	16*	9	5	-31	3	1	30*	16*
Cc1cc(C)cc(NC(=O)C(OC(=O)c2cccs2)c2ccccc2)c1 (stereo unspecified)	-1	21*	11*	2	1	-22	5	2	11	8
CCN(CC)S(=O)(=O)c1cccc(-c2nnc(SC(C)C(N)=O)n2CCc2ccccc2)c1 (stereo unspecified)	0	10	1	2	7	4	/	/	/	/
COc1ccccc1C(CCNS(=O)(=O)c1ccc(C)cc1)c1ccco1 (stereo unspecified)	-1	21*	9.3*	-2	2	-49	5	2	27*	18*
COc1ccc(CNC(=O)[C@H](C)NC(=O)C2CCN(C(=O)[C@@H](N)CCSC)CC2)cc1	-1	-7	-1	10	3	-4	/	/	/	/
Cc1ccc(NC(=O)c2nc[nH]c2C(=O)N[C@@H](C)C(=O)OC(C)(C)C)cc1	-1	27*	14*	7	7	-1	2	1	28*	12*
O=C(CSc1nc2ccccc2[nH]1)Nc1ccc(F)c(F)c1	0	21*	10*	5	7	-32	1	0	9	4
CCCC1CCC2(CC1)CCC2OC(=S)Nc1ccc(Cl)cc1 (stereo unspecified)	/	3	-1	3	0	0	/	/	/	/
O=C1NC(c2ccccc2)(c2ccccc2)C(=O)N1CNc1ccccn1	0	-10	-4	1	-1	12	/	/	/	/
Cc1ccc(S(=O)(=O)N(CC(=O)Nc2ccccc2-c2ccccc2)c2ccc(C)cc2C)cc1	0	10	5	2	1	-6	/	/	/	/
CCOC(=O)c1cc(-c2ccccc2)nc2nc(N3CCCCC3)sc12	-20	-195	-57	-68	-60	3	/	/	/	/
C[C@H](NC(=O)c1nc[nH]c1C(=O)N[C@@H](Cc1ccccc1)C(=O)OCc1ccccc1)C(=O)OC(C)(C)C	0	24*	11*	6	1	-12	10	3	26*	14*
C[C@H]1C2CC(OC(=O)Nc3ccc4c(c3)OCO4)C(C2)[C@H]2CCCCN21 (stereo partly specified)	-1	4	2	1	7	9	/	/	/	/
CC(C)(C)OC(=O)C(Cc1ccc(OC(C)(C)C)cc1)NC(=O)CNC(=O)OCc1ccccc1 (stereo unspecified)	0	25*	13*	9	7	-11	-1	0	15	8
O=C(CSc1nc2ccccc2c(=O)n1-c1ccc(F)c(Cl)c1)Nc1cccc(S(=O)(=O)N2CCOCC2)c1	0	20*	10*	0	-1	-2	8	2	30*	20*
C=CCC[C@@H](Cc1ccc(F)cc1)C(=O)OC[C@@H](Cc1c[nH]c2ccccc12)NC(=O)[C@H](CC=C)CC(=O)N(CCO)Cc1ccccc1	0	40*	17*	1	5	-99	13	3	69*	26*
COc1cc(/C=N/NC(=O)CSc2cc(C)c(Br)cc2C)ccc1O	0	12	2	-1	-3	-30	/	/	/	/
O=C(Nc1ccc(Br)c(C(F)(F)F)c1)c1ccccc1	0	35*	13*	2	9	-2	2	1	25*	15*
SMILES	KLK7 zymogen act	ADAM10 inh	ADAM17 inh	PLCb3 inh	PLCg1 inh	sPLA2-III inh	ADAM10 confirm	ADAM17 counter	ADAM10 ctr	ADAM17 confirm
CN1C(=O)C(O)(CC(=O)/C=C/c2ccco2)c2cc(Br)ccc21 (stereo unspecified)	0	-7	0	-3	0	-2	/	/	/	/
COCCCNC(=O)Cn1nc(Cc2ccncc2)c2ccccc2c1=O	0	-5	-1	2	0	0	/	/	/	/
CC1OC2(C)OC(=N)C1(C#N)C(C#N)(C#N)C2c1ccccc1 (stereo unspecified)	-6	i	i	i	i	-1	/	/	/	/
Cc1ccc(CNC(=O)Cc2ccc(NC3=NC4CS(=O)(=O)CC4S3)cc2)cc1 (stereo unspecified)	0	-3	-1	-1	3	12	/	/	/	/
O=C(COc1ccc(Cl)cc1)N1CCN(c2ccc([N+](=O)[O-])c(N3CCCCC3)c2)CC1	0	20*	8.9*	4	4	-11	5	2	25*	13*
Cc1ccc(-c2nnn(CC(=O)Nc3ccc(S(=O)(=O)N4CCC(C)CC4)cc3)n2)cc1	0	7	6	7	4	-16	/	/	/	/
COc1ccc(CNC(=O)CN(Cc2ccccc2)S(=O)(=O)c2ccc(Cl)cc2)cc1	0	29*	21*	3	7	2	4	1	13	10*
CCc1nc2ccc(C(=O)Nc3cccc(NS(C)(=O)=O)c3)cn2c1N(CC)Cc1cccc(Br)c1	0	36*	15*	-27	-14	-37	9	3	23*	13*
